The supplement of paper PMC6555819

tested on: FXR:RXRa (NR concentration 270 nM, RXRa partner concentration 90 nM); test: PBM binding z-score (relative to random genomic background probes); higher = stronger binding; sequences stand for … in GC…GCGATTGACAGCGTAGAATGAAGG
How it was run: (§1)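 For binding z-scores, the reference was random background probes on custom Agilent 4×180K protein-binding microarrays. These arrays were incubated 1 h with ligand-free nuclear receptor dimers in PBS pH 7.4, 2% milk, 0.02% Triton X-100, 1 mM DTT, 0.2 mg/mL BSA and 0.4 mg/ml salmon testes DNA. Fluorescence was scanned after antibody detection of each partner (one per run) and regression-normalized.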

| Sequence | PBM binding z-score |
| --- | --- |
| TCAGACAGGTGAAGGTAACCCAGGTACGCAGTCG | 1.04 |
| CCTTACGGGTCAAGGTTATAACACGGGTGGTACG | 5.53 |
| CAAACTAGGTCACGAAGGGTCAAAGTCGAATGAC | 7.24 |
| GGAACGAGGGCAAAGTCGATAGCATCTGTCGACG | 0.356 |
| TGAATGAGGTTATAAGAACAGGGAACGTTGCAAA | 1.63 |
| CCTAGCAGGCCAGGGTCACTAAAGCATTTCGCTT | 1.78 |
| ATCGAAAGGTCGAGGTGAATATAGAGAAAGGGAA | 4.19 |
| GCATATAGGTAATACAAGGTGAAAGTGCGATTGT | 1.29 |
| AATACAGGGTCACTAGGCCATAGTAGGTACGAAT | 5.83 |
| GCTTCTAGGTCAACTGATGGTCAGCTAAAGCTCG | 4.49 |
| TCATATAGGTAAATGCTAGGTGACAGTCCGATCT | 0.752 |
| CCTACTGGGCCATTCAGAGGTCATTCATCATATG | 2.68 |
| TCATATAGTTAAAGGTGAAAGTCGAACGATATGA | 0.692 |
| CCTTACGGGTCACGGACAGGTTATAGCATTTGGA | 6.85 |
| CCGACTGGGGCATAAGGTTACGATAAGCCAGCCC | 0.452 |
| GCTAGCAGGCCATTTGGCTCACTCAATGACGGGC | -0.798 |
| CCTACTGGGCCAAAGTTCATTGATTCCAATGCTC | 2.2 |
| ACAGACCGGTGAGTGAAGGTAACTCAGCTGGACG | -0.151 |
| TCTGCTAGGTCAACGACGGTCAGCTAATCTGCTA | 3.49 |
| ACTAGTTGGTCAGTTGAGGTCACACACAATTCGG | 3.26 |

| Sequence | PBM binding z-score |
| --- | --- |
| ACTTACGGGTCAACGAGGTTAGAGCACGCGTATA | 6.72 |
| TTACCAAGGTGAGCTAAGGTCGTTGATCCAACTC | 3.04 |
| CGAACGAGGGCATGAGTTGATAGCCAATGCCGAT | 0.587 |
| ATCTCTAGGTAAAAGTTCAGTGGATCCCGAGGAT | 1.06 |
| GCTGCTAGTTCAGGTTGGTCAGCTAACGGGTACG | -0.234 |
| TCATATCGGTAAATGCTAGGTGAAAGTCCGATCT | 0.228 |
| ATGGAAAGGTCGAGGTGAGTATAGAGAAAGGGAA | 4.15 |
| CGAACTAGGTAATTGACAGGACAGTGAATAGTAA | -0.398 |
| TAGCCCAGGTCATGCGGGCCAGTATAGTGTCGGC | 4.35 |
| CCTACTGGGCCATCATGTCATTGATATCAACGTT | -0.0902 |
| TATACAGGCTCAAAGGCCAGAGTACGAATGTCGA | -0.0411 |
| ATCTCTAGGTAAAGCTAGTTCAGTGAATGCAAAT | 0.153 |
| ATCTCTAGGTAAACATAGTTCAGTGAATGCAAAT | 0.367 |
| CCAGACAGGTGAGAAGGTATCTCAGCCTCGATTA | -0.148 |
| ATCGAGAGGTCGAAGGTGAGTATACCCACCCGAA | 3.03 |
| CCTACTGGACCAAAGGTCATTGATTCCAATGCTC | 4.9 |
| CGTCCAAGGTCAGCAGGCCAGTGAAAGCGACGTG | 4.9 |
| AGAATGACGTTACCAAAGATCAGGGAAACGCTTG | -0.187 |
| TCTGGGAGGACACGAAGGTCAGAGCTTTCCAGAG | 1.36 |
| ATACCAAGGTGATCGTGAGGTCGTTGTTACTAAC | 1.57 |

tested on: LXRa:RXRa (NR concentration 270 nM, RXRa partner concentration 90 nM); test: as above
How it was run: as §1

| Sequence | PBM binding z-score |
| --- | --- |
| TCAGACAGGTGAAGGTAACCCAGGTACGCAGTCG | 1.3 |
| CCTTACGGGTCAAGGTTATAACACGGGTGGTACG | 3.71 |
| CAAACTAGGTCACGAAGGGTCAAAGTCGAATGAC | 7.09 |
| GGAACGAGGGCAAAGTCGATAGCATCTGTCGACG | 0.379 |
| TGAATGAGGTTATAAGAACAGGGAACGTTGCAAA | 1.18 |
| CCTAGCAGGCCAGGGTCACTAAAGCATTTCGCTT | 1.59 |
| ATCGAAAGGTCGAGGTGAATATAGAGAAAGGGAA | 3.5 |
| GCATATAGGTAATACAAGGTGAAAGTGCGATTGT | 2.52 |
| AATACAGGGTCACTAGGCCATAGTAGGTACGAAT | 4.98 |
| GCTTCTAGGTCAACTGATGGTCAGCTAAAGCTCG | 3.12 |
| TCATATAGGTAAATGCTAGGTGACAGTCCGATCT | 0.626 |
| CCTACTGGGCCATTCAGAGGTCATTCATCATATG | 4.55 |
| TCATATAGTTAAAGGTGAAAGTCGAACGATATGA | 1.27 |
| CCTTACGGGTCACGGACAGGTTATAGCATTTGGA | 5.09 |
| CCGACTGGGGCATAAGGTTACGATAAGCCAGCCC | 0.99 |
| GCTAGCAGGCCATTTGGCTCACTCAATGACGGGC | -0.75 |
| CCTACTGGGCCAAAGTTCATTGATTCCAATGCTC | 3.36 |
| ACAGACCGGTGAGTGAAGGTAACTCAGCTGGACG | -0.178 |
| TCTGCTAGGTCAACGACGGTCAGCTAATCTGCTA | 4.34 |
| ACTAGTTGGTCAGTTGAGGTCACACACAATTCGG | 3.93 |

| Sequence | PBM binding z-score |
| --- | --- |
| ACTTACGGGTCAACGAGGTTAGAGCACGCGTATA | 4.76 |
| TTACCAAGGTGAGCTAAGGTCGTTGATCCAACTC | 1.56 |
| CGAACGAGGGCATGAGTTGATAGCCAATGCCGAT | 0.378 |
| ATCTCTAGGTAAAAGTTCAGTGGATCCCGAGGAT | 1.66 |
| GCTGCTAGTTCAGGTTGGTCAGCTAACGGGTACG | -0.0295 |
| TCATATCGGTAAATGCTAGGTGAAAGTCCGATCT | 0.361 |
| ATGGAAAGGTCGAGGTGAGTATAGAGAAAGGGAA | 3.47 |
| CGAACTAGGTAATTGACAGGACAGTGAATAGTAA | -0.336 |
| TAGCCCAGGTCATGCGGGCCAGTATAGTGTCGGC | 3.42 |
| CCTACTGGGCCATCATGTCATTGATATCAACGTT | -0.142 |
| TATACAGGCTCAAAGGCCAGAGTACGAATGTCGA | 0.0342 |
| ATCTCTAGGTAAAGCTAGTTCAGTGAATGCAAAT | 1.45 |
| ATCTCTAGGTAAACATAGTTCAGTGAATGCAAAT | 4.22 |
| CCAGACAGGTGAGAAGGTATCTCAGCCTCGATTA | -0.116 |
| ATCGAGAGGTCGAAGGTGAGTATACCCACCCGAA | 2.43 |
| CCTACTGGACCAAAGGTCATTGATTCCAATGCTC | 5.68 |
| CGTCCAAGGTCAGCAGGCCAGTGAAAGCGACGTG | 3.41 |
| AGAATGACGTTACCAAAGATCAGGGAAACGCTTG | -0.0658 |
| TCTGGGAGGACACGAAGGTCAGAGCTTTCCAGAG | 1.16 |
| ATACCAAGGTGATCGTGAGGTCGTTGTTACTAAC | 1.11 |
